Bioassay records: PubChem BioAssay, several laboratories
An excerpt weighted towards active compounds, which were near 1.3% of everything screened.
Mtb UGM inh: inhibitors of M. tuberculosis UDP-galactopyranose mutase. P9WIQ1. purified UGM, fluorescence polarization probe displacement. inhibition, % at 10 µM. 0.06% of 320,000 active. AID 504406; in the data active = inhibition above about 10%, passing the limit was not always enough; inconclusive = no clear call, values can overlap the other calls
Target sequence (P9WIQ1 whole entry, looked up): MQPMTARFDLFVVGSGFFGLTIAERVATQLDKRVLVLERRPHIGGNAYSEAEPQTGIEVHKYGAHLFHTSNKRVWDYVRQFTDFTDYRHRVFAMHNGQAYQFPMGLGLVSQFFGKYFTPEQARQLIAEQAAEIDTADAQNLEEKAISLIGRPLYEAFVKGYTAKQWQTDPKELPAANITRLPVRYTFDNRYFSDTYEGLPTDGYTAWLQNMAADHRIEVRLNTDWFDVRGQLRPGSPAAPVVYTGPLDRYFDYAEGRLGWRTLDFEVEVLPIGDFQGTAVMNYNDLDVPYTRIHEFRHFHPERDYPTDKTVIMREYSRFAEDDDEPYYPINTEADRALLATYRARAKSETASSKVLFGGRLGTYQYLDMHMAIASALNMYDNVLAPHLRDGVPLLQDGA
PrP 5UTR inh: suppresses PrP 5' UTR mRNA reporter expression; 0.35% of 340,000 active; AID 488862; cell-based PrP 5' UTR mRNA reporter, plate reader; inhibition, % (concentration not given with the values); in the data active = inhibition above about 52%
Rv3671c inh: Rv3671c (M. tuberculosis) protease inhibition; P9WHR9; inhibition, % at 5.96 µM; 0.048% of 320,000 active; in the data active = inhibition above about 38%;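 note: extracellular domain of Rv3671c used as enzyme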
RecA splice inh: blocks M. tuberculosis RecA intein splicing; AID 2221; 0.75% of 290,000 active; cell-free RecA intein splicing, fluorescence; inhibition, % (concentration not given with the values); P9WHJ3; in the data active = inhibition above about 30%; inconclusive = no clear call, values can overlap the other calls
BJeLR viability: BJeLR cell viability loss | 0.17% of 300,000 active | inhibition, % (concentration not given with the values) | BJeLR (HRASV12) viability, CellTiter-Glo ATP luminescence, 48 h; in the data active = inhibition above about 50%; inconclusive = no clear call, values can overlap the other calls
FadD28 FP inh: blocks FadD28 binding to the bisubstrate probe | fluorescence polarization | inhibition, % at 12.5 µM | 0.22% of 360,000 active; in the data active = inhibition above about 8.5%, passing the limit was not always enough; inconclusive = no clear call, values can overlap the other calls
Hits are given with their value; - = inactive; ? = inconclusive; . = not tested or not shown.

SMILES | Mtb UGM inh | PrP 5UTR inh | Rv3671c inh | RecA splice inh | BJeLR viability | FadD28 FP inh
O=C1C=CC(=O)C2C1C1(Cl)C(Cl)=C(Cl)C2(Cl)C1(Cl)Cl (configuration not stated) | . | - | . | . | . | 37
Nc1c2c(nn1-c1ccccc1)CCC2 | - | - | - | - | - | -
CCCCC(=O)N(C)c1c(CC)nc2c(OCc3cc(Cl)cc(Cl)c3)cccn12 | . | . | . | . | . | -
O=C(CSc1nnc(CNc2ccc(Cl)cc2)o1)Nc1nc2c(s1)CCCC2 | - | - | - | . | - | 15
O=C(NC1CCCCC1)N(c1ccccc1)c1nnc(-c2cccc([N+](=O)[O-])c2)s1 | . | . | . | . | . | -
Cc1[nH]c2ccccc2c1C(=O)C(=O)NCc1nnnn1-c1ccc(F)cc1 | . | . | . | . | . | -
N#Cc1c(SCC(=O)Nc2nc3ccccc3s2)sc2c(O)cc(=O)[nH]c12 | - | - | - | . | . | 12.1
C=C(C)CNC(=S)N=Nc1c(O)[nH]c2ccc([N+](=O)[O-])cc12 | - | - | - | 33 | - | -
CCOC(=O)c1oc2c(CN3CCN(C)CC3)c(O)c(CC)cc2c(=O)c1-c1nc2ccccc2s1 | . | - | . | . | . | -
Cc1c(CC(=O)NCC(=O)NCC(=O)N[C@@H](Cc2ccccc2)C(=O)O)c(=O)oc2c(C)c(O)ccc12 | . | . | . | . | . | -
FC(F)(F)c1ccccc1Cc1c(-c2cccc(Cl)c2)nc2ccc(Cl)cn12 | . | . | . | . | . | -
Cc1ccc2[nH]c(-c3cccc(F)c3)cc(=O)c2c1 | - | 60 | - | - | - | -
O=C(N=c1ccn(-c2nc3ccccc3nc2NS(=O)(=O)c2ccc(Cl)cc2)cc1)c1ccccc1Cl | 34.1 | . | - | - | - | .
O=c1c2c([nH]n1-c1ccccc1)CCSC2 | - | - | - | 63 | - | -
O=c1cc2oc3cc(O)c(O)cc3c(-c3ccccc3O)c-2cc1O | . | - | . | . | . | 81
Cc1cc(C)c(-c2cc(NC(=O)COC(=O)c3ccc(C#N)cc3)n(-c3ccccc3)n2)cc1C | - | - | - | - | - | -
Cc1cccc(C2C3=C(Nc4[nH]n(-c5ccccc5)c(=O)c42)c2ccccc2C3=O)c1 (configuration not stated) | . | - | . | - | - | 22.3
c1ccc(N2CCN(c3nc4cc5c(cc4s3)OCCO5)CC2)cc1 | - | - | - | - | - | -
CCCc1c(C(=O)Nc2ccc(N3CCOCC3)cc2)cnn1-c1ccccc1 | - | - | - | - | - | -
Cc1[nH][nH]c(=O)c1[C@@H](c1ccccc1[N+](=O)[O-])C(C#N)C#N | - | - | - | 62.0 | - | -
O=C(Oc1cccc(OC(=O)c2ccco2)c1)c1ccco1 | - | - | . | 49.3 | - | -
OC(c1ccc(-c2ccccc2)cc1)c1ncc(-c2ccccc2F)[nH]1 (configuration not stated) | . | . | . | . | . | -
O=C1c2ccccc2-c2nnc(-c3ccc(F)cc3)cc21 | - | - | - | . | - | -
CCc1[nH]nc2c1C(c1ccncc1)C(C#N)=C(N)O2 (configuration not stated) | - | - | - | - | - | -
CC(C)[C@H]1C(=O)N2CCC[C@H]2[C@]2(O)O[C@](NC(=O)[C@@H]3C=C4c5cccc6[nH]cc(c56)C[C@H]4N(C)C3)(C(C)C)C(=O)N12 | - | - | - | 34.6 | . | -
SMILES | Mtb UGM inh | PrP 5UTR inh | Rv3671c inh | RecA splice inh | BJeLR viability | FadD28 FP inh
Cc1ccc(C(=O)Oc2cccc(-n3cnnn3)c2)cc1 | - | - | - | - | - | -
C/C(=N\NC(=S)NC(C)C)c1ccccc1 | - | - | - | - | - | -
CCCCn1c(N)c(N(CCOC)C(=O)CCS(=O)(=O)c2ccc(C)cc2)c(=O)[nH]c1=O | . | . | . | . | . | -
COc1ccc(CN2C(=O)C(Cc3ccccc3)Nc3ncnc(N4CCc5ccccc5C4)c32)cc1 (configuration not stated) | - | . | - | 35 | - | .
CCOC(=O)C1=C(c2ccccc2)O/C(=C(/C#N)C(F)(F)F)S1 | - | . | - | 41.5 | - | .
Oc1c(Br)cc(Br)cc1Oc1ccc(Br)cc1Br | - | . | - | 39 | - | .
CCOCCCn1c(SCC(=O)Nc2oc(C)c3c(C)n[nH]c(=O)c23)nc2ccccc2c1=O | . | - | . | . | . | -
Cc1cccc(N2CCN(C(=S)Nc3ccc4nc(N5CCN(C)CC5)cc(C)c4c3)CC2)c1C | . | - | . | - | 71 | -
O=C(Oc1ccc(-c2nnco2)cc1)c1ccco1 | - | - | - | 46.8 | - | -
CCS(=O)(=O)c1ccc(O)c(NC(=O)c2ccc(S(=O)(=O)N3CCCCCC3)cc2)c1 | - | - | - | . | . | -
CC1(C)CC2(CC(c3ccccc3F)c3cc(Cl)c(O)cc3O2)NC(=S)N1 (configuration not stated) | - | - | - | - | - | -
COc1ccc(/C=C2\Oc3cc(OCC(=O)N4CCC[C@H]4C(=O)O)ccc3C2=O)c(OC)c1 | - | - | - | - | - | -
CCCCCOC(=O)c1ccc(OC(=O)c2cncc(Br)c2)cc1 | - | - | - | - | - | -
COc1ccc(C(=O)Nc2c(O)ccc3ccccc23)cc1 | - | - | - | - | - | -
COc1cc(/C=C/c2ccc3cccc(O)c3n2)cc(OC)c1OC | - | - | - | - | 56 | 13
O=C(/C=C/c1cccc(Cl)c1)c1ccc([N+](=O)[O-])o1 | - | - | - | - | 107.4 | -
CC1(C(=O)Nc2cnc3ccccc3c2)CCN1Cc1ccccc1OC(F)F (configuration not stated) | . | . | . | . | . | -
O=C(N=c1ccn(-c2nc3ccccc3nc2NS(=O)(=O)c2ccc(Cl)cc2)cc1)c1cccs1 | 17.2 | - | - | - | - | -
COc1cc(C2(c3ccc(O)c(OC)c3)C(=O)Nc3c(C)cc(Br)cc32)ccc1O | - | - | - | 42 | - | -
CC1=CC(=C2C(=O)c3ccccc3C2=O)C=C(C)N1C | - | - | - | - | - | -
O=C(COC(=O)/C=C/c1cccc(F)c1)NC1CCCCC1 | . | . | . | . | . | -
O=c1[nH]c(-c2ccccn2)nc2sc(-c3ccccc3)cc12 | . | - | . | - | - | -
CC[n+]1c(-c2ccccc2)c2cc(N)ccc2c2ccc(N)cc21 | . | - | . | . | . | 15
C[C@H](CO)N1C[C@H](C)[C@H](CN(C)Cc2ccncc2)Oc2ncc(Br)cc2C1=O | . | . | . | . | . | -
COc1cc(/C=C2\SC(=S)N(CC(=O)O)C2=O)ccc1OS(=O)(=O)c1ccc(C)cc1 | - | - | - | . | - | 9.7
SMILES | Mtb UGM inh | PrP 5UTR inh | Rv3671c inh | RecA splice inh | BJeLR viability | FadD28 FP inh
O=c1[nH]c(=O)n(C2CCCCCC2)c(O)c1C=NCc1ccc(F)cc1 | - | - | - | - | - | -
[N-]=[N+]=CC(=O)C(c1ccccc1)(c1ccccc1)c1ccccc1 | - | - | - | - | - | -
O=C(C[C@H]1C(=O)N(CCc2ccccc2)C[C@@H]1c1ccccc1)Nc1ccccc1 | . | . | . | . | . | -
COc1cc(C(=O)NCC(=O)N/N=C/c2cccc(OC(=O)c3ccco3)c2)cc(OC)c1OC | - | - | - | 39 | - | -
Cc1ccc(NC(=O)c2cccc(C(=O)Nc3ccc(C)cc3C(=O)O)c2)c(C(=O)O)c1 | 13.2 | - | - | - | - | -
COc1ccc(NC(=O)N(C)C[C@@H]2OCc3cnnn3CCCC(=O)N([C@@H](C)CO)C[C@H]2C)cc1 | . | . | . | . | . | -
O=C(NN1C(=O)/C(=C/c2ccc(O)c([N+](=O)[O-])c2)SC1=S)c1ccccc1Cl | - | - | - | - | - | 21
COc1ccc(NC(=O)CN2C(=O)S/C(=C/c3cccn3-c3ccc(C(=O)O)cc3)C2=O)cc1 | - | - | . | - | . | -
